# Data: PubChem BioAssay AID743320 (Broad Institute, 2014)
# Entries with a potency or affinity are not part of this list. The source made the active and inactive calls.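 The calls were made as follows: active = signal drop whose fitted half-maximal potency is at most twice the top valid dose tested; inconclusive = flat curve inhibiting 30 to 70 percent, or a poor fit; inactive = the rest.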
# Target: Endoplasmic reticulum aminopeptidase 2 (Homo sapiens) (UniProt Q6P179)
# Assay: ERAP2 aminopeptidase inhibitors, dose response, selectivity assay for selective ERAP1 modulator project, biochemical, fluorescence plate reader, cherry-picked, set 2 (AID 743320)
# Settings: recombinant ERAP2, Arg-AMC fluorescence, 1 h; series mostly up to 11 µM
# Endoplasmic reticulum aminopeptidase 2 (Homo sapiens), sequence (Q6P179 whole entry, looked up): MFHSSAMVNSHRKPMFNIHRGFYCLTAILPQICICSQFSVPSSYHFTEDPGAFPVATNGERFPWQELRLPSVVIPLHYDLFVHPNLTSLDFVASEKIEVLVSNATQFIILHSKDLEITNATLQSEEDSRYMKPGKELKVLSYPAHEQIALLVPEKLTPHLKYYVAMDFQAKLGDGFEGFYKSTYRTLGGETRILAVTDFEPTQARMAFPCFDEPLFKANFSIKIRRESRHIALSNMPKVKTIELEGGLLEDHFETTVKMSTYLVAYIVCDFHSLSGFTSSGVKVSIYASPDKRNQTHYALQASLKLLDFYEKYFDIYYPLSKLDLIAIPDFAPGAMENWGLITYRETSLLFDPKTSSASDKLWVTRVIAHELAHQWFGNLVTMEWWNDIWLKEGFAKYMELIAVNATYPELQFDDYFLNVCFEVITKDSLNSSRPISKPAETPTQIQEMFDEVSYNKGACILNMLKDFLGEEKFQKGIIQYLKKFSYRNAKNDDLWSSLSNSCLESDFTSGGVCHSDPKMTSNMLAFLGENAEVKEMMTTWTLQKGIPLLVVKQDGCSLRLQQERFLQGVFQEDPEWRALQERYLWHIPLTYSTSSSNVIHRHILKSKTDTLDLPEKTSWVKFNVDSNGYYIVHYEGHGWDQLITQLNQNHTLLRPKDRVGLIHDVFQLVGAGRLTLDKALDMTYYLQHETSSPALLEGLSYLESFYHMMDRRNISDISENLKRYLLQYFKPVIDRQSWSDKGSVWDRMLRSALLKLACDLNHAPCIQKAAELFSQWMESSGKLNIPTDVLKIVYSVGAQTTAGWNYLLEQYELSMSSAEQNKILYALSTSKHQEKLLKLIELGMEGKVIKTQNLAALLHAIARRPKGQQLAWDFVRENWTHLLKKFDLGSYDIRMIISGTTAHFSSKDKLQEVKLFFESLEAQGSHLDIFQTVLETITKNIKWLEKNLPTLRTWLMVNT
row,SMILES,outcome
1,C[C@@H]1CCCCO[C@@H](CN(C)Cc2ccccc2)[C@@H](C)CN([C@H](C)CO)C(=O)c2cc(NS(=O)(=O)c3cccs3)ccc2O1,inactive
2,Cc1cc(=O)oc2c(CN3CCN(C)CC3)c(O)c(Cl)cc12,inactive
3,C[C@@H]1CN([C@H](C)CO)C(=O)c2cccc(NC(=O)Nc3ccccc3)c2O[C@@H]1CN(C)Cc1ccc(C(=O)O)cc1,inactive
4,C[C@@H]1CCCCO[C@@H](CN(C)CC2CC2)[C@@H](C)CN([C@H](C)CO)C(=O)c2cc(NS(=O)(=O)c3ccc(Cl)cc3)ccc2O1,inactive
5,C[C@H](CO)N1C[C@H](C)[C@H](CN(C)Cc2ccncc2)Oc2c(NC(=O)Nc3ccc(C(F)(F)F)cc3)cccc2C1=O,inactive
6,COc1ccc(CN(C)C[C@@H]2OCCCC[C@H](C)Oc3ccc(NS(=O)(=O)c4cccs4)cc3C(=O)N([C@@H](C)CO)C[C@@H]2C)cc1,inactive
7,Cc1noc(C)c1NC(=O)Nc1ccc2c(c1)C(=O)N([C@H](C)CO)C[C@@H](C)[C@@H](CN(C)Cc1ccc(C(F)(F)F)cc1)OCCCC[C@@H](C)O2,inactive
8,C[C@@H]1CCCCO[C@@H](CN(C)CC2CC2)[C@@H](C)CN([C@H](C)CO)C(=O)c2cc(NS(=O)(=O)c3cccs3)ccc2O1,inactive
9,C[C@H]1CN([C@@H](C)CO)C(=O)c2cccc(NC(=O)Nc3ccc4c(c3)OCO4)c2O[C@@H]1CN(C)CC1CC1,inactive
10,COc1ccc2c3c([nH]c2c1)[C@H](CO)N(Cc1cc(F)ccc1F)CC31CN(C)C1,inactive
11,Cc1noc(C)c1S(=O)(=O)N(C)C[C@@H]1OCCCC[C@@H](C)Oc2ccc(NS(=O)(=O)c3cccs3)cc2C(=O)N([C@@H](C)CO)C[C@@H]1C,inactive
12,COc1ccc(CN(C)C[C@H]2OCCCC[C@@H](C)Oc3ccc(NS(=O)(=O)c4cccs4)cc3C(=O)N([C@H](C)CO)C[C@H]2C)cc1,inactive
13,C[C@@H]1CN([C@H](C)CO)C(=O)c2cc(NC(=O)Nc3ccc(F)cc3)ccc2O[C@H]1CN(C)Cc1ccc(C(=O)O)cc1,inactive
14,O=C(C[C@H]1CC[C@@H]2[C@H](COC[C@@H](O)CN2C(=O)Nc2cccc(Cl)c2)O1)N1CCCCC1,inactive
15,C[C@@H]1CCCCO[C@@H](CN(C)Cc2ccc(C(=O)O)cc2)[C@@H](C)CN([C@H](C)CO)C(=O)c2cc(NC(=O)Nc3cccc4ccccc34)ccc2O1,inactive
16,C[C@@H]1CCCCO[C@@H](CN(C)C)[C@@H](C)CN([C@@H](C)CO)C(=O)c2cc(NS(=O)(=O)c3ccc(Cl)cc3)ccc2O1,inactive
17,O=C(C[C@H]1CC[C@H]2[C@@H](COC[C@@H](O)CN2C(=O)Nc2cccc(Cl)c2)O1)N1CCCCC1,inactive
18,CNC[C@H]1OCCCC[C@@H](C)Oc2ccc(NS(=O)(=O)c3ccc(C)cc3)cc2C(=O)N([C@@H](C)CO)C[C@H]1C,inactive
19,C[C@@H]1CCCCO[C@H](CN(C)C)[C@H](C)CN([C@H](C)CO)C(=O)c2cc(NS(=O)(=O)c3ccc(Cl)cc3)ccc2O1,inactive
20,COc1ccc(CN(C)C[C@@H]2OCCCC[C@@H](C)Oc3ccc(NS(=O)(=O)c4cccs4)cc3C(=O)N([C@H](C)CO)C[C@H]2C)cc1,inactive
21,COCCCn1c(C(=O)N2CCOCC2)cc2c(=O)n3ccccc3nc21,inactive
22,CCCN(C)C[C@@H]1OCCCC[C@@H](C)Oc2ccc(NS(=O)(=O)c3ccccc3)cc2C(=O)N([C@H](C)CO)C[C@@H]1C,inactive
23,CCCN(C)C[C@@H]1OCCCC[C@@H](C)Oc2ccc(NS(=O)(=O)c3c(C)noc3C)cc2C(=O)N([C@H](C)CO)C[C@@H]1C,inactive
24,C[C@H](CO)N1C[C@H](C)[C@H](CN(C)CC2CCCCC2)Oc2c(NC(=O)Nc3ccc(C(F)(F)F)cc3)cccc2C1=O,inactive
25,CCCN(C)C[C@@H]1OCCCC[C@@H](C)Oc2ccc(NS(=O)(=O)c3ccc(F)cc3)cc2C(=O)N([C@H](C)CO)C[C@@H]1C,inactive
26,C[C@@H]1CCCCO[C@@H](CN(C)CC2CCCCC2)[C@H](C)CN([C@@H](C)CO)C(=O)c2cc(NC(=O)Nc3ccccc3)ccc2O1,inactive
27,COc1ccc(NC(=O)Nc2ccc3c(c2)C(=O)N([C@@H](C)CO)C[C@@H](C)[C@H](CN(C)Cc2ccc(C(=O)O)cc2)OCCCC[C@H](C)O3)cc1,inactive
28,COc1cc2cc(C(=O)N3CCN(Cc4ccc5c(c4)OCO5)CC3)c(=O)oc2cc1OC,inactive
29,COc1ccc(S(=O)(=O)Nc2ccc3c(c2)C(=O)N([C@@H](C)CO)C[C@H](C)[C@H](CN(C)C)OCCCC[C@@H](C)O3)cc1,inactive
30,C[C@@H]1CCCCO[C@@H](CN(C)S(C)(=O)=O)[C@@H](C)CN([C@@H](C)CO)C(=O)c2cc(NS(=O)(=O)c3ccc(Cl)cc3)ccc2O1,inactive
